Data reported in PubChem BioAssay AID686978 (National Center for Advancing Translational Sciences (NCATS), 2013).
In all, about 420,000 compounds went through this assay and about 64,000 (15%) were called active. Not shown: some 27% with an inconclusive outcome. Not all results are given here. Values without a mark were called inactive. Calls follow the shape of the dose curve; as a rule, active = well fitted inhibition curve with a large enough effect; inconclusive = small, poorly fitted or top-dose-only effect; inactive = flat fitted curve, though single readings scatter.

Assay: qHTS for Inhibitors of human tyrosyl-DNA phosphodiesterase 1 (TDP1): qHTS in cells in absence of CPT; also: nearly all actives have a fitted effect of over 55% in size
Conditions: DT40 Tdp1-/- hTDP1 cells, no CPT, ATP luminescence, 48 h; activity change, negative = growth inhibition: at 46.2 µM (top of the series)
Procedure, shortened: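 Growth of hTDP1-complemented DT40 Tdp1-knockout cells is measured by ATP luminescence after at least 48 hr compound exposure at 37 °C, with DMSO substituting for the 20 nM CPT used in the parallel screen.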
% is scaled to controls: 0 for no effect and ±100 for the full control effect; potency is read from the fitted curve at half-maximal effect.

SMILES	activity change, negative = growth inhibition	Potency
CN(c1ccc(OCC(=O)OCC(=O)Nc2cccc([N+](=O)[O-])c2)cc1)S(=O)(=O)c1ccc(F)cc1	6.72%	
Cc1nc2sc(C)c(C)n2c(=O)c1S(=O)(=O)NCCc1ccc(Cl)cc1	-8.23%	
CC(C)[C@H]1CC[C@@H](C)C[C@H]1O	0.0485%	
Cc1ccc(-n2ncc3c(Nc4cccc(C(=O)O)c4)ncnc32)cc1	-12.6%	
CCOc1ccccc1N(CC(=O)NC1CCCCC1)C(=O)CCCC(=O)Nc1ccccn1	-20.7%	
COc1cc(/C=N\NC(=O)C2C(=O)NCC2c2ccccc2)cc(OC)c1O (centres undefined)	-14.8%	
CC(C)c1c(C(=O)N/N=C/c2ccccc2C(=O)O)nnn1-c1nonc1N	-0.811%	
CCNC(=O)CC1C(=O)N(c2ccc(F)cc2)C(=O)N1Cc1ccc(C)cc1 (centres undefined)	2.75%	
CC(C)NC(=O)N1CCC2(CC1)CCN(C(=O)c1cccn1C)CC2	-14.2%	
NNC(=O)C1CC(O)CN1S(=O)(=O)c1ccc(Cl)cc1 (centres undefined)	11.9%	
O=C(NCCc1ccccc1)c1c[nH]c2ccc(F)cc2c1=O	-17.7%	
COc1ccc(C)cc1NC(=O)NCc1ccccn1	17%	
CCOc1ccccc1N(CC(=O)Nc1ccccc1C(=O)OC)S(C)(=O)=O	0.517%	
C/C=C/C(=O)OCc1csc(CC(=O)Nc2ccccc2C)n1	7.75%	
COc1ccc(C(CNC(=O)c2ccc(OCc3cscn3)cc2)N2CCCC2)cc1 (centres undefined)	-19.4%	
NNC(=O)c1ccc(Cl)cc1Cl	20.2%	
O=C(NC(Cc1c[nH]c2ccccc12)C(=O)O)/C(=C/c1ccco1)NC(=O)c1ccccc1 (centres undefined)	-0.131%	
COC1=CC(=O)OC(c2ccc(OC)cc2)C1 (centres undefined)	2.03%	
Cc1cccc(-n2c(C)cc(/C=N/NC(N)=S)c2C)c1		5.8 µM (active)
COCCN1C(=O)C(=O)/C(=C(/O)c2ccc(S(=O)(=O)N3CCCCC3)cc2)C1c1ccc(OC)c(OC)c1 (centres undefined)	1.45%	
O=C(CN1CCN(Cc2ccc(F)cc2Cl)C1=O)NCc1cccs1	-14.6%	
CC1CN(Cc2nc3c(c(=O)n(C)c(=O)n3C)n2Cc2cccc(Cl)c2)CC(C)O1 (centres undefined)	-12.8%	

SMILES	activity change, negative = growth inhibition	Potency
COCCNc1nc(NCc2ccc(NC(C)=O)cc2)c2sccc2n1	-5.82%	
Cc1ccc(S(=O)(=O)N2CCC3(CC2)OCCO3)c(C)c1	1.13%	
CC(C)(Oc1ccc(Cl)cc1)C(=O)OCC(=O)NCCc1ccc(S(N)(=O)=O)cc1	-6.13%	
CCn1ccnc1CN(C)C(=O)c1cc(COc2ccc(Cl)cc2OC)on1	-27%	
C=CCNc1nc(N)c([N+](=O)[O-])c(NC2CCCCC2)n1	-13%	
N#C/C(=C\C1=C(N2CCOCC2)C(=C\c2ccccc2)/CC1)C(=O)Nc1ccccc1F		14.6 µM (active)
O=C(c1cccs1)N(C(=O)c1cccs1)c1ccccn1	-1.91%	
Cc1oc(-c2ccccc2)nc1Cn1c(SCc2cccc(C(F)(F)F)c2)nc2cccnc21		25.9 µM (active)
CC(C)Cn1c(=O)c2ccccc2n2c(CCC(=O)NCc3ccccn3)nnc12	13.4%	
OCC[C@H]1C[C@H](O)[C@@H](O)[C@]2(CCCCO2)O1	-6.13%	
CCCOC(=O)c1c(NC(=O)c2cc3nc(-c4ccc(OC)cc4)cc(C(F)(F)F)n3n2)sc2c1CCCC2	-3.89%	
Cc1ccc(NC(=O)C2(N3CCC3=O)CCCCC2)cc1	10.4%	
COC(=O)c1ccc(COC(=O)C2CCN(S(=O)(=O)c3c(Cl)cccc3Cl)CC2)o1	-2.71%	
CNC(=O)COc1ccc(S(=O)(=O)Nc2ccccc2)cc1	-7.11%	
O=C(O)Cn1c(Cc2ccccc2)nc2ccccc21	4.87%	
CSC(=S)N/N=C/c1c[nH]c2ccccc12		0.92 µM (active)
CCN(CC)c1ccc(NC(=O)c2ccc(Cl)nc2)cc1		2.59 µM (active)
O=C(O)C(O)[C@@](O)(Cc1ccc(O)cc1)C(=O)O (some centres undefined)	-5.46%	
O=C1CCC[C@@H]2CC(N3CCCCC3)C[C@@H]3CCN1[C@H]23 (some centres undefined)	-9.79%	
CCOc1ccc(NC(=O)c2ccccc2NS(C)(=O)=O)cc1		18.4 µM (active)
CCCc1ccc(-c2c(C)sc(NC(=O)c3ccnn3C)c2C#N)cc1		20.6 µM (active)
O=C(C1=C(O)C(=O)N(CCOCCO)C1c1ccccn1)c1cccs1 (centres undefined)	0.178%	

SMILES	activity change, negative = growth inhibition	Potency
Cc1ccc(C)c(CN2C(=O)c3ccccc3S(=O)c3ccc(C(=O)N4CCOCC4)cc32)c1 (centres undefined)	-28.2%	
Cc1ccsc1CN(C(=O)c1oc2ccc(Br)cc2c1C)C1CCS(=O)(=O)C1 (centres undefined)		6.51 µM (active)
CCCCCCN1CCN(C2CN(Cc3cn(CCCCCC)nn3)S(=O)(=O)C2)CC1 (centres undefined)		20.6 µM (active)
COCCSc1nnc(NC(=O)CCS(=O)(=O)Cc2ccccc2)s1	-12.4%	
Cc1nc2cnc(N3CCN(C)CC3)nc2n(C[C@H]2CCCO2)c1=O	13.7%	
COc1ccc(C(C(=O)NCc2ccccc2)n2c(=O)c(-c3ccccc3)nc3ccccc32)cc1 (centres undefined)		16.4 µM (active)
Cc1ccc(Nc2nc(N)nc(CSc3nnc(C)s3)n2)cc1	-20.7%	
COc1ccc(Cn2c(=O)c3oc4ccccc4c3n(CC(=O)Nc3ccc(F)cc3F)c2=O)cc1	-15.4%	
CC1CCCN(S(=O)(=O)c2ccc(C(=O)Nc3nnc(-c4ccncc4)o3)cc2)C1 (centres undefined)		10.3 µM (active)
c1csc(-c2nc(-c3ccncc3)no2)c1	-17.5%	
COc1cccc(C(NC(C)=O)c2nc(-c3ccccc3OC)cs2)c1 (centres undefined)	-25.4%	
Cc1ccc(SCc2c(C(=O)N/N=C/c3cccnc3)nnn2-c2nonc2N)cc1	-26.9%	
O=C(CSc1ncccn1)NCCc1ccccc1	-8.9%	
Cc1ccc(CN2CCC(CNC(=O)c3cnn(-c4ccccc4Cl)c3C3CCN(C(=O)OC(C)(C)C)CC3)CC2)cc1		4.61 µM (active)
O=C(Nc1ccc(C(=O)OCc2cc(=O)n3nc(C4CC4)sc3n2)cc1)c1ccc(F)cc1	-25.5%	
COc1cccc(CNc2nc3nc4c(c(=O)n3[nH]2)CCC4)c1	-4.84%	
Cc1cccc(NC(=O)N2CCCCCC2)c1C	17.4%	
C=CCc1ccc(OCC(O)CN2CCN(Cc3ccccc3)CC2)c(OC)c1 (centres undefined)	-1.24%	
Cc1cnc(C)c(-c2cc(F)c3c(c2)CC(CNC(=O)c2cccc(Cn4cccn4)c2)O3)n1 (centres undefined)	-26.2%	
Cc1noc(C)c1COC(=O)COc1ccc(-c2ccccc2)cc1	8.63%	
